Reference: PubChem BioAssay
The source made the active and inactive calls.

Experiments:
Albumin (Bos taurus) = Albumin (Bos taurus) (UniProt P02769); test: compounds binding labelled BSA control protein – biochemical, small-molecule microarray, Alexa647 label, 635/667 nm fluorescence, artefact control for SMM control protein annotation, profiling panel (AID 1118); settings: BSA-A647 binding, fluorescence 635 nm, higher = more signal;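 further: score merges 667 nm emission intensity and signal-to-noise per printed compound spot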
[1] = probe aXIP binding to arrayed compounds – biochemical, NeuroSMM set, 635/667 nm fluorescence, primary screen (AID 1119); settings: small-molecule microarray, higher = more signal, called active from +8 up or from −8 down;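 further: probe is the protein aXip251-270 applied at 1 µg/mL to compound-printed slides; binding of probe to printed compounds measured as 667 nm fluorescence plus signal to noise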
[2] = probe aNOTCH3 binding on compound microarray – biochemical, small-molecule microarray, 635/667 nm fluorescence, primary screen (AID 1120); settings: higher = more signal;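 further: probe is a biotin-tagged antibody raised against NOTCH3 rather than NOTCH3 protein; score merges spot fluorescence near 667 nm with spot signal to noise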
[3] = probe aNOTCH2 binding on compound microarray – biochemical, small-molecule microarray, 635/667 nm fluorescence, primary screen (AID 1121); settings: higher = more signal;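 further: score merges feature fluorescence read at 667 nm with its signal to noise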
[4] = molecular target: Carbonic anhydrase 2 (Homo sapiens) (UniProt P00918); test: compounds binding carbonic anhydrase 2 – biochemical, small-molecule microarray, Alexa647-labelled CAII, profiling panel (AID 1122); settings: CAII-A647 binding fluorescence, higher = more signal
[5] = COS7 lysate on small-molecule microarray, probe aHis, 635 nm (AID 1123); settings: COS7 cell lysate, fluorescence, higher = more signal;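 further: z-score combines 667nm fluorescence intensity with signal-to-noise per printed compound spot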
[6] = probe aLAP1 signal on lysate-treated microarray – cell lysate, small-molecule microarray, COS7 lysate, primary screen (AID 1124); settings: probe aLAP1, fluorescence, higher = more signal;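 further: lysate comes from COS7 cells expressing LAP1 and is applied at 0.3 µg/mL; score merges spot fluorescence near 667 nm with signal-to-noise over triplicate slides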
Sam68 (KHDRBS1) = test: compounds binding KHDRBS1 protein – biochemical, small-molecule microarray, 635 nm fluorescence, primary screen (AID 1125); settings: higher = more signal;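 further: score merges 667 nm channel intensity with signal to noise over triplicate slides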
[7] = system: Chordin-like protein 2 (CHRDL2); test: compounds binding chordin-like 2 – biochemical, small-molecule microarray, 635 nm fluorescence, primary screen (AID 1126); settings: fluorescence 635 nm, higher = more signal;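 further: printed compound slides probed with Chrdl2 protein at 4 µg/mL for 1 h at 4 C; score merges 667 nm emission intensity with signal to noise over three replicate slides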
[8] = molecular target: Concanavalin-A (Canavalia ensiformis) (UniProt P02866); test: compounds binding concanavalin A lectin – biochemical, small-molecule microarray, Alexa647 label, 635 nm, artefact control for SMM control protein annotation, primary screen (AID 1127); settings: ConA-A647 binding fluorescence, higher = more signal;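 further: z combines 667 nm emission intensity with signal-to-noise across three replicate slides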
[9] = compounds binding Alexa647 anti-His antibody – biochemical, small-molecule microarray, 635 nm fluorescence, artefact control for SMM control protein annotation, primary screen (AID 1128); settings: higher = more signal;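 further: score merges feature fluorescence with signal-to-noise for each printed compound spot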
[10] = system: Human papillomavirus type 1a E7 protein (residues 1-88); test: HPV1a E7 small-molecule binders, primary screen, biochemical, small-molecule microarray, residues 1-88, 635 nm (AID 1129); settings: small-molecule microarray binding, fluorescence 635 nm; higher = more signal
[11] = molecular target: Focal adhesion kinase 1 (Homo sapiens) (UniProt Q05397); test: PTK2 protein binding on printed compound slides – biochemical, small-molecule microarray, 635/667 nm fluorescence, BSA, DTT, primary screen (AID 1130); settings: 635 nm fluorescence, higher = more signal;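 further: composite of spot emission at 667 nm and signal to noise over triplicate slides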
[12] = system: Fibrinogen (Alexa647-labelled); test: Alexa647-fibrinogen binding to printed small molecules – biochemical, small-molecule microarray, 635/667 nm fluorescence, artefact control for SMM control-protein annotation, profiling panel (AID 1131); settings: fibrinogen-A647 binding fluorescence, higher = more signal;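 further: z-score merges 667 nm fluorescence with per-spot signal-to-noise over triplicate slides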
[13] = molecular target: Follistatin (Homo sapiens) (UniProt P19883); test: FST protein binding to printed compounds – biochemical, small-molecule microarray, 635/667 nm fluorescence, primary screen (AID 1132); settings: 635 nm fluorescence, higher = more signal
[14] = molecular target: Fibroblast growth factor 2 (Homo sapiens) (UniProt P09038); test: basic fibroblast growth factor binding to printed compounds – biochemical, small-molecule microarray, 635/667 nm fluorescence, primary screen (AID 1133); settings: FGF2, fluorescence 635/667, higher = more signal
[15] = JC-1 mitochondrial potential readout, lung cancer cells – cell-based, A549, JC-1 fluorescence, basal, 24 h, 100 nL, profiling panel (AID 1138); settings: higher = more signal;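 further: A549 lung adenocarcinoma cells under basal conditions with no added stimulus; test concentration not given here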
Lefty1 = Lefty1 protein binding to printed compounds – biochemical, small-molecule microarray, 635/667 nm fluorescence, primary screen (AID 1139); settings: fluorescence 635/667, higher = more signal
[16] = system: wheat germ agglutinin (Triticum aestivum), Alexa647-labelled; test: Alexa647-WGA lectin binding to printed small molecules – biochemical, small-molecule microarray, 635/667 nm fluorescence, artefact control for SMM control-protein annotation, profiling panel (AID 1140); settings: WGA-A647 binding, 635 nm fluorescence, higher = more signal;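 further: score merges 667 nm feature emission with signal to noise over triplicate slides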
[17] = molecular target: Luciferin 4-monooxygenase (Photinus pyralis) (UniProt P08659); test: inhibition of purified Photinus pyralis luciferase – biochemical, luminescence, purified enzyme, 2006 set, primary screen (AID 1141); settings: purified firefly luciferase, SteadyGlo luminescence, 30 min; higher = more signal, called active from +8 up or from −8 down;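 further: cell-free assay with purified firefly luciferase at 100 ng per well in PBS; test concentration not given here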
Luciferin 4-monooxygenase (Photinus pyralis), sequence (P08659 whole entry, looked up): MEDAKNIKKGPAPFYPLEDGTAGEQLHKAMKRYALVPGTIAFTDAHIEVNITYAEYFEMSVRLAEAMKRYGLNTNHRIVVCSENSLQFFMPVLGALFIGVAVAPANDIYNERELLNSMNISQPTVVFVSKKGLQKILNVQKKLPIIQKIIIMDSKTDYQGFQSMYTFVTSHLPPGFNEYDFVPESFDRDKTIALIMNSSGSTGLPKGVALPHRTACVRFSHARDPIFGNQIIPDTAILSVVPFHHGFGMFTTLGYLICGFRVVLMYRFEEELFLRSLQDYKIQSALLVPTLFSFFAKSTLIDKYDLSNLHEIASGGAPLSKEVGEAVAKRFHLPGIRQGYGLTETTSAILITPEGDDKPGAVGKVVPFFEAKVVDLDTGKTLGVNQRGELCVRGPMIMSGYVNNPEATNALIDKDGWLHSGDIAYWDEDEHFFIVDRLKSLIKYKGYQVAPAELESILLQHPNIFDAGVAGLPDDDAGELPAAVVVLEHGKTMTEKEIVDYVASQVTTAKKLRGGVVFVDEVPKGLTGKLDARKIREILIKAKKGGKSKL

Concanavalin-A (Canavalia ensiformis), sequence (P02866 whole entry, looked up): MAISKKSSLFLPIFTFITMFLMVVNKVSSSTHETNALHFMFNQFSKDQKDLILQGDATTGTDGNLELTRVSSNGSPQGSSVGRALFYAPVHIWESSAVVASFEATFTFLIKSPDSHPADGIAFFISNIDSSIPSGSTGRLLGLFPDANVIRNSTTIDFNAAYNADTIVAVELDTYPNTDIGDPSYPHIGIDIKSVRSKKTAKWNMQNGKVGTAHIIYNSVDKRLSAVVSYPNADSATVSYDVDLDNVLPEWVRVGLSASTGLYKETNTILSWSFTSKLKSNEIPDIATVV
Fibroblast growth factor 2 (Homo sapiens), sequence (P09038 whole entry, looked up): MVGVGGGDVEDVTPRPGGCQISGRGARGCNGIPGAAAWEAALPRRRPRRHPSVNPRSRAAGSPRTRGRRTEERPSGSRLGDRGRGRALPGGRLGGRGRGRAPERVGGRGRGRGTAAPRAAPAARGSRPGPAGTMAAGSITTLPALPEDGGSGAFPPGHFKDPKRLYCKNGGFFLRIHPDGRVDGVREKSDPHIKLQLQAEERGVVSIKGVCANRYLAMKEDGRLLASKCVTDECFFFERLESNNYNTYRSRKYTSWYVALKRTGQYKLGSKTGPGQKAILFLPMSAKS
Albumin (Bos taurus), sequence (P02769 whole entry, looked up): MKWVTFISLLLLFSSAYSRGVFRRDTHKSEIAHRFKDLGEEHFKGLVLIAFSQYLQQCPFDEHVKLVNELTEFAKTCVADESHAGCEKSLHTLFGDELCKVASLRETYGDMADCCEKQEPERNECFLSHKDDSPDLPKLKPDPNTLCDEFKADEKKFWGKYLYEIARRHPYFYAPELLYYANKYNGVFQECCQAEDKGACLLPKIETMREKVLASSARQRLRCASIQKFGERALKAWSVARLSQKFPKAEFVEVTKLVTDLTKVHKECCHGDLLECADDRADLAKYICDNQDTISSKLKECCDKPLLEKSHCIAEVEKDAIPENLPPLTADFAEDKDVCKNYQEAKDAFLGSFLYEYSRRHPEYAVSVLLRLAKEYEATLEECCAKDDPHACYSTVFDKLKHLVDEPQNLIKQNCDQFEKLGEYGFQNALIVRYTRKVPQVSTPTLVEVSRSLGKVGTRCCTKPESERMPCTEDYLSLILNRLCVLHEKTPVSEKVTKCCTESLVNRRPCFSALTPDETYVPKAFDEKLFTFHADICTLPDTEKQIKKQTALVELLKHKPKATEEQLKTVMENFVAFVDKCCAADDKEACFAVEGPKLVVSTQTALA
Follistatin (Homo sapiens), sequence (P19883 whole entry, looked up): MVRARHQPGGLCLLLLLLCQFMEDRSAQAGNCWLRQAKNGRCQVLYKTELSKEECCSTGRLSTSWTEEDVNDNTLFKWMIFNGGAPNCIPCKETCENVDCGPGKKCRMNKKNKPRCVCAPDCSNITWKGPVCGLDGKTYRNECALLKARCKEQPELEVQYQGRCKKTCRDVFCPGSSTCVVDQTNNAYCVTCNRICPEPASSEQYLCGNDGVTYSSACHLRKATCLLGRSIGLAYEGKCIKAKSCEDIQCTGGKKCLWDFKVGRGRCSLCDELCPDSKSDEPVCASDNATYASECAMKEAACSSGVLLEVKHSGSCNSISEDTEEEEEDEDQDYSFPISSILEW
Focal adhesion kinase 1 (Homo sapiens), sequence (Q05397 whole entry, looked up): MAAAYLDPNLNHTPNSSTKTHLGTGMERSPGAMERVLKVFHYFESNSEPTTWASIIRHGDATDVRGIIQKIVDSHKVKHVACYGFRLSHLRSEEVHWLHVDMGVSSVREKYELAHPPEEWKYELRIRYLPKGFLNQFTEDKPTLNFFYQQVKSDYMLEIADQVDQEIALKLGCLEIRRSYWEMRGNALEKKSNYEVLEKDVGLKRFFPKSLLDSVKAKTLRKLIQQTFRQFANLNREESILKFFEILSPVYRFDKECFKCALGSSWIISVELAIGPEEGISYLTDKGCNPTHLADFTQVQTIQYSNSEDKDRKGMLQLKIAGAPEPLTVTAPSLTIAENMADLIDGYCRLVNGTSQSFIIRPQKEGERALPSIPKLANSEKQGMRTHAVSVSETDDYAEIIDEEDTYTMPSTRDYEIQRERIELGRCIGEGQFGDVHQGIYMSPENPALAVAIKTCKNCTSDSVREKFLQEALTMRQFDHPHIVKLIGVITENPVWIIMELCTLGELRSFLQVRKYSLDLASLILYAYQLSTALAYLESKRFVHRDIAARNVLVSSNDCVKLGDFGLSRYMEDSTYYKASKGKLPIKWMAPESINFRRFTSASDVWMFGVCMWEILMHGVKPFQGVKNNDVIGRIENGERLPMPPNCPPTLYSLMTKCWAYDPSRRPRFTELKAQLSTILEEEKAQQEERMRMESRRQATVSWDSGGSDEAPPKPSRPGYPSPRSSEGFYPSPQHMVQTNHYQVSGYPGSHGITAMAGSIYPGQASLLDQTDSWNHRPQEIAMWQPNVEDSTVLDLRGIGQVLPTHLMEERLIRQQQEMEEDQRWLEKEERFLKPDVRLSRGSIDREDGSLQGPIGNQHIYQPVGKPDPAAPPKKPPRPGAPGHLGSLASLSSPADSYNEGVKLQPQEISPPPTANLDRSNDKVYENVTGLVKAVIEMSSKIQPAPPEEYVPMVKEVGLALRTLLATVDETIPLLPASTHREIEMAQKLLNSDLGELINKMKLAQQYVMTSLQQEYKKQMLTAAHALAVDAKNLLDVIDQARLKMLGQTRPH

SMILES | composite z-score (Albumin (Bos taurus)) | composite Z-score [1] | composite z-score [2] | composite z-score [3] | composite z-score [4] | composite z-score [5] | composite z-score [6] | composite z-score (Sam68 (KHDRBS1)) | composite z-score [7] | composite z-score [8] | composite z-score [9] | composite z-score [10] | composite z-score [11] | composite z-score [12] | composite z-score [13] | composite z-score [14] | z-score [15] | composite z-score (Lefty1) | composite z-score [16] | z-score [17]
O=C1CCCC=C1C(O)COCc1ccccc1 (stereo not given) | 0.411 | 0.16 (inactive) | -0.154 | -0.157 | -0.213 | 0.428 | 0.08 | -1.01 | -0.137 | 0.999 | 0.195 | -1.33 | 0.0944 | 0.772 | 0.124 | 0.236 | -0.68 | 0.295 | -0.0439 | 0.345 (inactive)
CC(C)CON=C1C[C@@H](O)[C@@H](O)[C@@H]2[C@@H]3C(=O)N(Cc4ccc5c(c4)OCO5)C(=O)[C@@H]3CC[C@@H]12 | 0.713 | 0.311 (inactive) | -0.179 | -0.0891 | 0.614 | 0.862 | -0.0121 | 0.853 | -0.0113 | 0.922 | 0.918 | 0.245 | 0.227 | 0.655 | 0.0087 | 1.22 | 0.0679 | -0.0226 | 0.0667 | 0.966 (inactive)
CCOC(=O)[C@H](Cc1ccccc1)NC(=O)CCC1CC(OC(=O)NCc2ccc3c(c2)OCO3)CC2(CCCC(COC(=O)NCCCN3CCCC3=O)O2)O1 (stereo not given in full) | 0.613 | 0.581 (inactive) | -0.0204 | -0.179 | 0.454 | 1.27 | 0.334 | 1.32 | 0.329 | 1.1 | 0.556 | 0.959 | 0.28 | 0.87 | 0.72 | 0.537 | 0.232 | 0.428 | 0.305 | 1.12 (inactive)
C=CC[C@@H]1C=C[C@H](ON=C(C)CCN2CCCc3nc(C)c(C)cc32)[C@@H](CO)O1 | -0.858 | 2.94 (inactive) | 0.712 | 0.276 | -0.1 | 0.735 | 0.629 | 1.32 | 1.3 | -0.12 | 0.229 | 0.736 | 0.817 | -0.355 | 1.25 | 1 | 0.289 | 1.16 | -0.205 | 0.949 (inactive)
CC(C)CON=C1C[C@@H](O)[C@@H](O)[C@@H]2[C@@H]3C(=O)N(c4ccc(F)cc4F)C(=O)[C@@H]3CC[C@@H]12 | 0.238 | -0.0578 (inactive) | -0.095 | -0.0896 | 0.0617 | -0.146 | 0.135 | 0.693 | 0.243 | 0.72 | 0.663 | 0.105 | 0.156 | 0.699 | 0.585 | 0.508 | -0.99 | 0.617 | -0.0433 | 0.831 (inactive)
O=C1C=C[C@@H](O)[C@@H]2[C@@H]3C(=O)N(Cc4ccccc4)C(=O)[C@@H]3CC[C@@H]12 | 0.22 | -0.5 (inactive) | 0.21 | -0.132 | -0.0331 | 0.556 | -0.139 | 0.0888 | 0.482 | 0.619 | 0.0502 | 0.673 | 0.168 | 0.394 | 0.415 | 0.484 | 0.831 | 0.314 | 0.228 | -0.505 (inactive)
COc1ccc(COC(=O)NN=C2C[C@@H](O)[C@@H](O)[C@@H]3[C@@H]4C(=O)N(C[C@@H]5CCCO5)C(=O)[C@@H]4CC[C@@H]23)cc1 | 0.0566 | 0.58 (inactive) | -0.128 | -0.0832 | 0.234 | 0.727 | 0.824 | 0.78 | 0.508 | 0.327 | 0.365 | 0.275 | -0.2 | 0.953 | 0.0253 | 0.104 | 0.883 | 0.0359 | 0.627 | 0.181 (inactive)
CON=C1c2cc(OC)ccc2O[C@H](c2cccc(OC)c2)[C@H]1O | -0.181 | 0.133 (inactive) | 0.123 | 0.0267 | 0.11 | 0.275 | 0.332 | 0.415 | 0.707 | 0.267 | 0.293 | 0.416 | 0.197 | 0.273 | 0.587 | 0.675 | 0.314 | 0.6 | 0.208 | -2.9 (inactive)
COc1ccc(O[C@H]2C=C[C@@H](c3ccccc3)O[C@@H]2COC(=O)CCC(C)=NOC[C@@H](O)COCc2ccco2)cc1 | 0.214 | -0.22 (inactive) | -0.919 | -0.271 | -0.888 | -1.8 | -0.875 | -0.875 | -3.04 | -2.57 | 0.614 | -0.99 | -0.814 | -3.44 | -2.77 | -2.63 | -0.424 | -1.58 | -0.674 | -0.49 (inactive)
CC(=O)OC[C@H]1O[C@H](CC=NO[C@@H](C)c2cc(-c3c(C)cc(C)cc3C)no2)C=C[C@@H]1OC(C)=O | 0.211 | 0.209 (inactive) | -0.0984 | -0.0532 | -0.273 | -0.447 | 0.234 | -0.177 | 0.236 | 0.105 | 1.81 | -0.375 | -0.206 | 0.318 | 0.0047 | 0.323 | -0.921 | -0.0273 | 0.229 | 0.644 (inactive)
COC(=O)[C@H](C)NC(=O)CCC1CC(OC(=O)NCCc2ccc(F)cc2)CC2(CCCC(COC(=O)NCC3CCCCC3)O2)O1 (stereo not given in full) | 0.0505 | 0.697 (inactive) | -0.0362 | -0.106 | 0.427 | 1.52 | 0.191 | 1.3 | 0.507 | 0.971 | 0.608 | 1.19 | 0.178 | 0.86 | 0.639 | 0.572 | -1.03 | 0.744 | 0.804 | 0.765 (inactive)
